Source: PubChem BioAssay (Tox21)
Records with an inconclusive call do not appear. Where a call stands in place of a potency, no number is given. The source made the active and inactive calls. Unless noted, the call rests on the fitted dose curve; in most records, active means well fitted curve in the direction sought with a large enough effect in the repeat runs; inconclusive means weak or mixed curves; inactive means no such curve, though single readings can be large; an effect the other way counts as inactive or inconclusive.

How the values were obtained:
[1] = biological target: Peroxisome proliferator-activated receptor delta (Homo sapiens) (UniProt Q03181); test: qHTS assay to identify small molecule agonists of the peroxisome proliferator-activated receptor delta (PPARd) signaling pathway (AID 743212; calls by dose curve); conditions: HEK293H PPARd-UAS-bla, beta-lactamase FRET ratio, 17 h; series mostly up to 62.6 µM
Peroxisome proliferator-activated receptor delta (Homo sapiens), sequence (Q03181 whole entry, looked up): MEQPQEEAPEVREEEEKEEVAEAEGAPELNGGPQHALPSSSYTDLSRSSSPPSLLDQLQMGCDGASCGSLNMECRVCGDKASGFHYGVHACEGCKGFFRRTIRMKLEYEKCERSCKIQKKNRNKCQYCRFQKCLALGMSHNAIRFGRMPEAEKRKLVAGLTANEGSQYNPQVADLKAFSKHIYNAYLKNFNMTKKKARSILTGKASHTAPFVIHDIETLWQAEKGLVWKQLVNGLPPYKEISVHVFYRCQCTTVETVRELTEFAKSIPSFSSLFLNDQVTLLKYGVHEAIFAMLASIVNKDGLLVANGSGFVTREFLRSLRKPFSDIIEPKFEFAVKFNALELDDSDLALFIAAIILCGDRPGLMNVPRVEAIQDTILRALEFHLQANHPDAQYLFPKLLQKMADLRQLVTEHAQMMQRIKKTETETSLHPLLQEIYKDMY
Method in brief: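 HEK293H UAS-bla reporter cells, human PPARd system; compounds delivered in DMSO after 5 h plating, then at 37 C. Beta-lactamase FRET read, 2 h RT substrate step.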

[2] = qHTS assay to identify small molecule antagonists of the peroxisome proliferator-activated receptor delta (PPARd) signaling pathway - cell viability counter screen (AID 743213); conditions: PPARd-bla HEK293H viability, CellTiter-Glo luminescence, 17 h; series mostly up to 62 µM; further: nearly all actives have a fitted effect of over 50% in size; further: potency means the concentration at half of the fitted maximal effect
Method in brief: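 PPARd-bla HEK293H cells were treated with compounds plus agonist L165041 (300 nM final) for 17 h at 37 C. Viability was then read in the same wells by CellTiter-Glo luminescence after 30 min at room temperature.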

[3] = biological target: Bile acid receptor (Homo sapiens) (UniProt Q96RI1); test: qHTS assay to identify small molecule antagonists of the farnesoid-X-receptor (FXR) signaling pathway (AID 743217; active means well fitted inhibition curve with a large enough effect in the signal ratio in the repeat runs, not every such curve was filed as active; the % refers to the signal ratio); conditions: HEK293T FXR-UAS-bla, beta-lactamase ratio, CDCA-stimulated, 16 h; series mostly up to 62.6 µM
Bile acid receptor (Homo sapiens), sequence (Q96RI1 whole entry, looked up): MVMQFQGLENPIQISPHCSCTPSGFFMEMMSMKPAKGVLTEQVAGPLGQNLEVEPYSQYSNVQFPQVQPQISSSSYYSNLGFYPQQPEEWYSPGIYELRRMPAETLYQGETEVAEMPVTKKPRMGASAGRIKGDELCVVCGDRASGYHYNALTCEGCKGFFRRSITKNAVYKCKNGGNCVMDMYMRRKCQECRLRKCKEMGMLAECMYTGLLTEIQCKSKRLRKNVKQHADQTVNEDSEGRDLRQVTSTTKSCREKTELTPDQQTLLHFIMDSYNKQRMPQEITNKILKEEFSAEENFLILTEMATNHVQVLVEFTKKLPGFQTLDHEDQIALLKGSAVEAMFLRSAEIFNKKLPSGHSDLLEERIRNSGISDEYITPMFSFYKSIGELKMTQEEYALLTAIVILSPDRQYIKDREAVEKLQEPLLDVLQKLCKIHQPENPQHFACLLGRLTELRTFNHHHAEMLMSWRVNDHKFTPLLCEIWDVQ
Method in brief: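 FXR-UAS-bla HEK 293T cells (beta-lactamase reporter) given compound plus chenodeoxycholic acid (50 uM final), 16 h at 37C. LiveBLAzer B/G FRET substrate added for 2 h at room temperature; fluorescence read.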

[4] = qHTS assay to identify small molecule agonists of the farnesoid-X-receptor (FXR) signaling pathway - cell viability counter screen (AID 743218); conditions: FXR-bla HEK293T viability, CellTiter-Glo luminescence, 16 h; series mostly up to 62.6 µM; further: nearly all actives have a fitted effect of over 45% in size; further: potency means the concentration at half of the fitted maximal effect
Method in brief: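 FXR-UAS-bla HEK 293T cells exposed to compounds for 16 h at 37C. Cytotoxicity read in the same wells by CellTiter-Glo luminescence after 30 min at room temperature, following the beta-lactamase FRET read.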

[5] = biological target: Bile acid receptor (Homo sapiens) (UniProt Q96RI1); test: qHTS assay to identify small molecule agonists of the farnesoid-X-receptor (FXR) signaling pathway (AID 743220; active means well fitted activation curve with a large enough effect in the signal ratio in the repeat runs, not every such curve was filed as active; the % refers to the signal ratio); conditions: HEK293T FXR-UAS-bla, beta-lactamase FRET ratio, 16 h; series mostly up to 62.6 µM
Method in brief: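 Beta-lactamase reporter under UAS control in GeneBLAzer FXR HEK 293T cells (5000/well) measured with LiveBLAzer FRET substrate after 2 h at room temperature. Compound exposure lasted 16 h at 37C.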

[6] = qHTS assay to identify small molecule antagonists of the farnesoid-X-receptor (FXR) signaling pathway - cell viability counter screen (AID 743221; active means well fitted cell-killing curve with a large enough effect in the repeat runs, not every such curve was filed as active; further: nearly all actives have a fitted effect of over 50% in size; further: potency means the concentration at half of the fitted maximal effect); conditions: FXR-bla HEK293T viability, CellTiter-Glo luminescence, 16 h; series mostly up to 62.6 µM
Method in brief: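 Quantitative HTS of the Tox21 10K library run in parallel with the beta-lactamase reporter read. HEK 293T cells carrying a UAS-driven bla reporter got compound and 50 uM CDCA (final) for 16 h; ATP-based luminescence followed.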

[7] = qHTS assay to identify small molecule agonists of the vitamin D receptor (VDR) signaling pathway - cell viability counter screen (AID 743224); conditions: VDR-bla HEK293T viability, CellTiter-Glo luminescence, 16 h; series mostly up to 62.6 µM; further: nearly all actives have a fitted effect of over 50% in size; further: potency means the concentration at half of the fitted maximal effect
Method in brief: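 VDR-bla cells, 4 h after plating, exposed to compounds for 16 h at 37C; viability then read in the same wells as CellTiter-Glo luminescence after 30 min at room temperature, following the bla FRET read.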

[8] = biological target: Peroxisome proliferator-activated receptor delta (Homo sapiens) (UniProt Q03181); test: qHTS assay to identify small molecule antagonists of the peroxisome proliferator-activated receptor delta (PPARd) signaling pathway (AID 743215; active means well fitted inhibition curve with a large enough effect in the signal ratio in the repeat runs, not every such curve was filed as active; the % refers to the signal ratio;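 further: cells stimulated with agonist L165041 at 300 nM final during compound exposure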; further: potency means the concentration at half of the fitted maximal effect); conditions: HEK293H PPARd-UAS-bla, beta-lactamase FRET ratio, antagonist, 17 h; series mostly up to 62 µM
Method in brief: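 PPARd-bla HEK293H cells (UAS-bla reporter) preincubated 5 h, then given compound plus 300 nM final L165041 agonist for 17 h at 37 C. Beta-lactamase activity read by LiveBLAzer B/G FRET substrate fluorescence after 2 h at room temperature.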

[9] = biological target: Vitamin D3 receptor (Homo sapiens) (UniProt P11473); test: qHTS assay to identify small molecule antagonists of the vitamin D receptor (VDR) signaling pathway (AID 743223; active means well fitted inhibition curve with a large enough effect in the signal ratio in the repeat runs, not every such curve was filed as active; the % refers to the signal ratio; further: potency means the concentration at half of the fitted maximal effect); conditions: VDR-UAS-bla HEK293T, beta-lactamase FRET ratio, 16 h; series mostly up to 61 µM
Vitamin D3 receptor (Homo sapiens), sequence (P11473 whole entry, looked up): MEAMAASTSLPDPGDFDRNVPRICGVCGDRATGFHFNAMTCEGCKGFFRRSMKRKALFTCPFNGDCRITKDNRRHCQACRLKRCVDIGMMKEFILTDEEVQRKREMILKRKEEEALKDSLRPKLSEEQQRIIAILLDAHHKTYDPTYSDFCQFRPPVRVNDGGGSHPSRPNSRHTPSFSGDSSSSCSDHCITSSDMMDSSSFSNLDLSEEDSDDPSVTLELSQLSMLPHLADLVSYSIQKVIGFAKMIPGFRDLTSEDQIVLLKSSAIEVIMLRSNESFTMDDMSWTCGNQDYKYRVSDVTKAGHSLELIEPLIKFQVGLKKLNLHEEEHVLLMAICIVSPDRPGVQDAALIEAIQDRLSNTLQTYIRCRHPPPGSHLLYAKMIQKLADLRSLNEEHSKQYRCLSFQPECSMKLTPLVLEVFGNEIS
Method in brief: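 Fluorescence from LiveBLAzer B/G FRET substrate, read after 2 h at room temperature, reflects beta-lactamase reporter activity in VDR-bla cells treated 16 h at 37C with compounds and agonist 1alpha,25-dihydroxyvitamin D3 (3 nM final).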

[10] = biological target: Vitamin D3 receptor (Homo sapiens) (UniProt P11473); test: qHTS assay to identify small molecule agonists of the vitamin D receptor (VDR) signaling pathway (AID 743222; calls by dose curve); conditions: HEK293T VDR-UAS-bla, beta-lactamase FRET ratio, 16 h; series mostly up to 63.5 µM
Method in brief: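 VDR-bla cells plated 4 h at 37 C, then exposed to compounds for 16 h at 37 C. Beta-lactamase reporter activity measured by fluorescence after 2 h room-temperature loading with LiveBLAzer B/G FRET substrate.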

Compound | outcome [1] | Potency [2] | Potency [3] | Potency [4] | outcome [5] | Potency [6] | Potency [7] | Potency [8] | Potency [9] | outcome [10]
COc1cc([C@@H]2c3cc4c(cc3[C@@H](O[C@@H]3O[C@@H]5CO[C@@H](C)O[C@H]5[C@H](O)[C@H]3O)[C@H]3COC(=O)[C@H]23)OCO4)cc(OC)c1O | inactive | 21.6 µM (active) | inactive | inactive | inactive | inactive | 21.6 µM (active) |  |  | 
CCCCCCCCCC[N+](C)(CCCCCCCCCC)CCC[Si](OC)(OC)OC | inactive | 9.77 µM (active) |  | 8.71 µM (active) |  |  | 6.92 µM (active) | inactive | inactive | 
c1ccc2cc3c4ccccc4c4ccccc4c3cc2c1 | inactive | inactive |  | inactive |  | inactive | inactive | inactive | inactive | inactive
CCCOC(=O)c1ccc(O)cc1 | inactive |  |  |  |  |  |  |  |  | 
CN1CCN(c2ccccc2/C=C2\SCCN(c3ccc(Cl)c(Cl)c3)C2=O)CC1 |  | 24.5 µM (active) |  | 43.6 µM (active) |  | 54.9 µM (active) | 38.9 µM (active) | 21.9 µM (active) |  | inactive
Oc1ccc(Cl)cc1C1CCCC1 | inactive | inactive | inactive | inactive | inactive | inactive | inactive |  |  | 
CCCCCCCCCCCCCCCCC(C(=O)O)C(O)(CC(=O)O)C(=O)O (configuration not stated) | inactive | 18.8 µM (active) |  | 18.8 µM (active) |  | 23.7 µM (active) | 26.6 µM (active) |  | inactive | inactive
c1ccc(-c2ccc(C(c3ccccc3)n3ccnc3)cc2)cc1 (configuration not stated) | inactive |  |  |  |  |  |  | 26.6 µM (active) | inactive | inactive
CC(=O)[C@]1(O)Cc2c(O)c3c(c(O)c2[C@@H](O[C@H]2C[C@H](N)[C@H](O)[C@H](C)O2)C1)C(=O)c1ccccc1C3=O |  | inactive |  |  |  | inactive | inactive | 3.76 µM (active) | 1.9 µM (active) | inactive
